This is part of a sample that, as a whole, favours compounds with a hit. Of some 83,000 tested, about 20% had one in any assay.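 Cells were grown in 96-well plates and exposed to the test compound at a single concentration for 48 hours; results are reported as percent growth, with values below 10 considered active.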 Values without a mark were called inactive. Calls of active or inactive are those of the source.
The molecules below were run on HCT-15 colon (assay: NCI-60 one-dose screen, 48 h (100 = growth as untreated, 0 = no growth, -100 = all killed)). Settings: 10 µM unless noted.

For `COc1ccc(/C(C)=C(\c2ccc(Cl)cc2)c2ccc(OCCN3CCCCC3)cc2)cc1`, the growth was 9.98% (active).
For `COc1ccc(-c2ccc(-c3ccc(C(=N)N)nc3)s2)cc1Cl`, the growth was -77.4% (active).
In the case of `NC(=O)c1c(NC(=O)c2cccc(C(F)(F)F)c2)sc2c1CCC(=O)C2`, the growth is reported as -21.2% (active).

Point of comparison: `CCCCNC(=O)c1cc([N+](=O)[O-])cc(C2CCCCC2)c1O`, growth 42.7%. Against it:
- CN(C)CCCC1(c2ccc(F)cc2)OCc2cc(-c3ccc4cc[nH]c4c3)ccc21 (centres undefined) — lower, 25.8%
- COc1ccc(/C=C/c2ccc3ccccc3n2)c(OC)c1 — higher, 56%
- Cc1ccc(C(=O)c2ccc(CC(=O)N=Nc3c(O)[nH]c4ccc(Br)cc34)n2C)cc1 — higher, 96.7%
- CC1=C(C(=O)Nc2ccccc2)C(c2ccc3c(c2)OCO3)NC(=S)N1 (centres undefined) — higher, 101%
- Nc1nc(N)c2c(n1)NC(c1cccc(Nc3ccnc4cc(C(F)(F)F)ccc34)c1)CC(c1ccc(Br)cc1)=N2 (centres undefined) — lower, 19.5%
- O=C1c2ccccc2C(=O)c2c1c(C(=O)NCc1ccccc1)c1ccccn21 — higher, 114%
- O=C(CI)NC(=O)NC(=O)NCc1ccccc1 — lower, 17.4%
- COc1ccc(C2=CC(c3cc(OC)c(OC)c(OC)c3)n3ncnc3N2)cc1 (centres undefined) — lower, 14.5%
- Cc1ccc(C(=O)Nc2cccc(C#Cc3cccc4[nH]nc(N)c34)c2)cc1C(F)(F)F — higher, 48.9%
- CCOC(=O)c1ccccc1-c1c2ccc(=[N+](C)C)cc-2oc2cc(N(C)C)ccc12 — higher, 70.2%

— PubChem BioAssay (NCI)
